Data on 14 compounds can be found in PubChem BioAssay.

The source made the active and inactive calls.

Experiment [1] deals with PRMT1 (protein arginine N-methyltransferase 1). Put plainly: PRMT1 binders on small-molecule microarrays, primary screen, biochemical, small-molecule microarray, 635 nm fluorescence (AID 1088).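 Note: binding of Prmt1 protein to compounds spotted on small-molecule microarray slides.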 To be noted: small-molecule microarray binding, higher = more signal.
The nature of experiment [2]: yeast growth modulation, basal conditions, primary screen, YJM789 clinical isolate, OD600, 24 h (AID 1089).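 Note: growth of clinical yeast isolate S. cerevisiae YJM 789 seeded 1000 cells per well; test concentration not given here.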 The settings on record: S. cerevisiae YJM789 growth, higher = more signal, called active from +8 up or from −8 down.
The nature of experiment [3]: fission yeast growth modulation, primary screen, strain 972, OD600, 24 h, no modulator (AID 1090).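 Note: basal condition with compound alone and no growth modifier present; test concentration not given here.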 To be noted: S. pombe 972 growth, higher = more signal, called active from +8 up or from −8 down.
Experiment [4] in a line: S. cerevisiae growth modulation with rapamycin, primary screen, strain BY4716, OD600, 96 h (AID 1091). Note: test concentration not given here. To be noted: higher = more signal, called active from +8 up or from −8 down.
Experiment [5] has as its target Torsin-1A-interacting protein 2 (Homo sapiens) (UniProt Q8NFQ8). Briefly: LULL1 binders on small-molecule microarray, primary screen, cell lysate, human LULL1 lysate, 635/667 nm fluorescence (AID 1092).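 Note: probe is lysate of COS7 cells overexpressing human LULL1; score merges per-feature 667 nm fluorescence with signal-to-noise.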 The settings on record: hLULL1 lysate binding, 635 nm fluorescence, higher = more signal.
A short description of experiment [6]: E. coli growth modulation, two-sided OD650, primary screen, E. coli filamentation project, strain DRC41, 24 h (AID 1093).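 Note: MC1000 strain lacking acrAB efflux and sulA so SOS filamentation is blocked; test concentration not given here.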 To be noted: OD650, 24 h, higher = more signal, called active from +8 up or from −8 down.
Experiment [7] can be described thus: small-molecule microarray binders of probe aLefty2, primary screen, biochemical, biotinylated probe, 635/667 nm fluorescence (AID 1094).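 Note: score merges spot fluorescence near 667 nm with spot signal-to-noise ratio.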 To be noted: higher = more signal.
Experiment [8] deals with Noggin (protein binding on small-molecule microarray). Briefly: Noggin binders on small-molecule microarray, primary screen, biochemical, 635/667 nm fluorescence (AID 1095).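 Note: score merges 667 nm feature fluorescence with signal to noise over triplicate slides.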 The settings on record: 635 nm fluorescence, higher = more signal.
The target in experiment [9] is Neurogenic locus notch homolog protein 3 (Homo sapiens) (UniProt Q9UM47). Put plainly: NOTCH3 binders on small-molecule microarray, primary screen, biochemical, 635/667 nm fluorescence (AID 1096). To be noted: NOTCH3 binding, 635 nm fluorescence, higher = more signal.
The nature of experiment [10]: small-molecule microarray binders of probe aEGFR, primary screen, biochemical, biotinylated probe, 635/667 nm fluorescence (AID 1097).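 Note: probe is a biotinylated anti-EGFR antibody binding compounds printed on slides; score combines fluorescence near 667 nm and signal to noise of each spot.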 The settings on record: higher = more signal.

Chain of Neurogenic locus notch homolog protein 3 (Homo sapiens) (Q9UM47 whole entry, looked up): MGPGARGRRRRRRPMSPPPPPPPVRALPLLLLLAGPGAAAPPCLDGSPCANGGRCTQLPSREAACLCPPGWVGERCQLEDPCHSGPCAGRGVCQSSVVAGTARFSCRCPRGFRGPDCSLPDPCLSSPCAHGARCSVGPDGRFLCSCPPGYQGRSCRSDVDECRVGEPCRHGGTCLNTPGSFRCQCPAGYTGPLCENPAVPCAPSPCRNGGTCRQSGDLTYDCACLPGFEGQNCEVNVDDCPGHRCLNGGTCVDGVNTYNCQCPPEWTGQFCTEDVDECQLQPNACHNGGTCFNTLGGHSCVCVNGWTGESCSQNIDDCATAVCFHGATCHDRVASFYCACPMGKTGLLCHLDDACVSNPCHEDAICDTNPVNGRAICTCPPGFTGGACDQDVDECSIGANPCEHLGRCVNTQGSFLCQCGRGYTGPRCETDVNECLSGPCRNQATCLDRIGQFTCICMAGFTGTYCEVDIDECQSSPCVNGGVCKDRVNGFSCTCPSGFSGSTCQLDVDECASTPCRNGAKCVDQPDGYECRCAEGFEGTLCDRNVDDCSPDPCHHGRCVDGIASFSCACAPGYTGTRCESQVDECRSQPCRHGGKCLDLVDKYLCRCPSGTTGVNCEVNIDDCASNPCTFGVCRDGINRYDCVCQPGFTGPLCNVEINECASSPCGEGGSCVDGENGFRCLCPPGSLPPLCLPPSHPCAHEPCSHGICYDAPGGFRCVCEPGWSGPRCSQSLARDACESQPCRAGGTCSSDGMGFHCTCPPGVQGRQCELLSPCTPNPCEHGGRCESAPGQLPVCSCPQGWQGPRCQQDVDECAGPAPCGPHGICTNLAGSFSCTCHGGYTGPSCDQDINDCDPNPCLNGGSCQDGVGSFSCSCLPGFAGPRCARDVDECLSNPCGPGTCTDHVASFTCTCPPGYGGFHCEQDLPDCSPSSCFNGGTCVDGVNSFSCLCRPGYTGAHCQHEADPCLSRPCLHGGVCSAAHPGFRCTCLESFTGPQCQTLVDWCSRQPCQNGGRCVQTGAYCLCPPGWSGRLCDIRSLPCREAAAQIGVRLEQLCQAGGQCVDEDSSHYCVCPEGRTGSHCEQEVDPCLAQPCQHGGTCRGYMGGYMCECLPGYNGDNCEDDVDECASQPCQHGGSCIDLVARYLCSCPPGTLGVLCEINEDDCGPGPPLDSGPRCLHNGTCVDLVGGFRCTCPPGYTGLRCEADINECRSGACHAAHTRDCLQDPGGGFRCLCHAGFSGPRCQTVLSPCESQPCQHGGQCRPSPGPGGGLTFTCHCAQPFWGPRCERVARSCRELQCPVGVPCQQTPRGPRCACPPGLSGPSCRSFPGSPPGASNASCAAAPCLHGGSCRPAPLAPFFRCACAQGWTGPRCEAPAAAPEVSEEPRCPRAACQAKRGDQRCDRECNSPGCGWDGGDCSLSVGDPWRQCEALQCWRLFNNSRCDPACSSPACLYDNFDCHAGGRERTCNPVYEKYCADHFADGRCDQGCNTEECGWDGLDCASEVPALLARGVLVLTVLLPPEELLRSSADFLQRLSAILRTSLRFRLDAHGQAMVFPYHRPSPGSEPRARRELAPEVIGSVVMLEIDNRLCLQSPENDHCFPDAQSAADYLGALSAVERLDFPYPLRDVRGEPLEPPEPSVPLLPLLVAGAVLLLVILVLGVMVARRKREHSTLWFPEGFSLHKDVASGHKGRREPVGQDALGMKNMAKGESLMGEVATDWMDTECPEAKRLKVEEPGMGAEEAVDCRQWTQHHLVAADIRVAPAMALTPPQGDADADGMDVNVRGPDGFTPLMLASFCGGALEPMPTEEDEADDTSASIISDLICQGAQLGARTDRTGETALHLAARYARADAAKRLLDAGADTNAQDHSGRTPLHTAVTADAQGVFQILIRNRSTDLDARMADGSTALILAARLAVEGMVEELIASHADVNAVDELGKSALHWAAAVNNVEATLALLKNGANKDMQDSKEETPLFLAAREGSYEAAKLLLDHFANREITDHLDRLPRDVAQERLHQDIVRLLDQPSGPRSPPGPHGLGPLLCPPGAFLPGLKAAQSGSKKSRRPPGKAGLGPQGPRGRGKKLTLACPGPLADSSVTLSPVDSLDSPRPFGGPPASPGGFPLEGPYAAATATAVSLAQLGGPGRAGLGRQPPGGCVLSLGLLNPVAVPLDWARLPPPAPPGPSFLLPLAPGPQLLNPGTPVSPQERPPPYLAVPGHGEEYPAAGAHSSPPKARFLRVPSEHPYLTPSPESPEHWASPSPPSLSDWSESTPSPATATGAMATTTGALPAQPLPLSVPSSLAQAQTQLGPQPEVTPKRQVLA
Chain of Torsin-1A-interacting protein 2 (Homo sapiens) (Q8NFQ8 whole entry, looked up): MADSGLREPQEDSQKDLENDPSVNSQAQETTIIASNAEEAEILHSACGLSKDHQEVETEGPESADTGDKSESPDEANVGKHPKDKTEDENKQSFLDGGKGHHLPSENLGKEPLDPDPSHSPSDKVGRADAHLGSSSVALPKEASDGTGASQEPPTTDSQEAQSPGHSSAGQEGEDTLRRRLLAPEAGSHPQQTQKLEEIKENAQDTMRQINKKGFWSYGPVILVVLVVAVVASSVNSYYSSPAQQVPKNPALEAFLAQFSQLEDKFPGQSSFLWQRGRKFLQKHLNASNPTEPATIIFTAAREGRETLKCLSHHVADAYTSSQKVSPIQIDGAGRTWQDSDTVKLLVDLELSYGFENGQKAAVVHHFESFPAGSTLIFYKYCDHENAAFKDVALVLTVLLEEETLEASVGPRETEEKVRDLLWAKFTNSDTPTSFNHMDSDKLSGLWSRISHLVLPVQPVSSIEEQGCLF

As for `CC[C@@H]1C=C(C(=O)O)[C@H](c2cccc3ccccc23)N1S(=O)(=O)c1ccc(C)cc1`, the composite z-score in [1] is 0.479; in experiment [5] it was 3; in experiment [7], -0.0537; in experiment [8], 0.0891; in experiment [9], 0.814; in experiment [10], -0.0356. In addition, the z-score in experiment [2] was -0.118 (inactive); in experiment [3], 1.49 (inactive); in experiment [4], -0.168 (inactive); in [6], -0.428 (inactive).

In the case of `C=CCC(OC(C)=O)[C@@H]1[C@@H](N(Cc2cc3ccccc3o2)C(=O)Cc2ccc(OC)cc2)c2cc(OCCCO)ccc2N1C(=O)c1ccc2ccccc2c1` (stereo not given in full), the composite z-score in experiment [1] is -0.843; in experiment [5], -0.266; in [7], -0.0097; in experiment [8], -0.104; in experiment [9], -0.379; in [10], -0.201. For the same compound, the z-score in [2] is -0.179 (inactive); in experiment [3], 0.568 (inactive); in [4] it was 0.194 (inactive); in experiment [6], -0.457 (inactive).

On to `COc1ccc(CCNC(=O)[C@@]2(C)c3ccccc3C(=O)N(c3ccc(C)cn3)[C@H]2c2ccc(CO)cc2)cc1`, for which the composite z-score in experiment [1] was -0.0351; in [5], -0.04; in experiment [7], 0.0851; in experiment [8], -0.704; in experiment [9], -0.736; in experiment [10] it was -0.247. For the same compound, the z-score was -1.39 (inactive) in experiment [2], -0.739 (inactive) in experiment [3], -1.17 (inactive) in experiment [4] and -0.121 (inactive) in experiment [6].

As to `C[N+](C)(C)CCCC[C@@H]1NC(=O)[C@@H]2C[C@H](C(=O)NCCCCCN)[C@H](c3ccc(O)cc3)N2C1=O`, the composite z-score in [1] was found to be 1.53; in experiment [5] it was 2.46; in [7], 0.79; in experiment [8] it was 1.01; in experiment [9] it was 1.09; in experiment [10] it was 0.239. In addition, the z-score is -4.09 (inactive) in experiment [2], -1.1 (inactive) in experiment [3], -0.978 (inactive) in experiment [4] and 1.12 (inactive) in [6].

As for `CC1CC/C=C\[C@H]2OC34C=CCN(c5ccc6ccccc6c5)C(=O)[C@H]3N(CCO)C(=O)[C@@H]4C2C(=O)O1` (stereo not given in full), the composite z-score is 0.229 in [1]; 2.07 in [5]; 0.314 in experiment [7]; -1.11 in [8]; 0.521 in experiment [9]; -0.123 in experiment [10]. Besides, the z-score is -0.646 (inactive) in experiment [2], -1.4 (inactive) in experiment [3], -0.764 (inactive) in [4] and 0.764 (inactive) in experiment [6].

Take `C=C(CCCC)C(=O)CC[C@H](OC(=O)c1cccnc1)c1ccc(OCCO)cc1`: the composite z-score in experiment [1] was 0.417; in experiment [5], 0.434; in [7] it was -0.0547; in experiment [8], 0.134; in experiment [9], -0.364; in [10], 0.0089. Besides, the z-score in [2] was 0.0275 (inactive); in experiment [3], -3.48 (inactive); in [4], 0.364 (inactive); in experiment [6] it was 0.02 (inactive).

In the case of `CCCC=C(CCC)[C@@H](NC(=O)OCC(C)C)c1ccccc1`, the composite z-score in experiment [1] stood at 0.934; in experiment [5] it was 2.01; in experiment [7], 0.678; in experiment [8] it was 1.11; in experiment [9], 1.12; in experiment [10], 0.548. Besides, the z-score in experiment [2] was 0.69 (inactive); in experiment [3] it was -0.623 (inactive); in experiment [4], 1.94 (inactive); in [6] it was -1.68 (inactive).

As to `C=C(CCCC)/C(=C/C[C@H](OC(=O)c1ccncc1)c1ccc(OCCO)cc1)c1cc(C(=O)OC)ccc1OC`, the composite z-score in [1] was 0.834; in [5], 1.27; in [7] it was -0.187; in experiment [8], -0.395; in [9] it was -0.0191; in experiment [10] it was 0.689. The z-score was 0.992 (inactive) in experiment [2], -0.78 (inactive) in experiment [3], -0.676 (inactive) in experiment [4] and 0.987 (inactive) in experiment [6].

Regarding `NC(=O)[C@@H]1[C@H]2C(=O)O[C@H](c3ccccc3)[C@H](c3ccccc3)N2[C@H](c2ccc(O)cc2)[C@@]12C(=O)Nc1ccc(C#CC3=CCCCC3)cc12`, the composite z-score in [1] was 1.55; in [5] it was 3.22; in [7], -0.21; in [8], 0.87; in experiment [9] it was 1.11; in experiment [10] it was -0.176. In addition, the z-score in experiment [2] is 1.98 (inactive); in experiment [3], 1.4 (inactive); in experiment [4], 2.74 (inactive); in experiment [6], -0.716 (inactive).

As to `COCCCNC(=O)[C@@]1(Cc2ccccc2)N=C(c2ccc(OCCCO)cc2)O[C@H]1c1ccccc1CN=[N+]=[N-]`, the composite z-score turned out to be 1.56 in [1]; 3.16 in experiment [5]; 0.277 in experiment [7]; 0.445 in experiment [8]; 1.05 in experiment [9]; 0.163 in [10]. For the same compound, the z-score in experiment [2] was -0.201 (inactive); in experiment [3] it was 0.351 (inactive); in experiment [4] it was 0.463 (inactive); in experiment [6] it was 1.06 (inactive).

Regarding `CCCCN1CC=CC23O[C@@H]4C=CCOC(=O)[C@@H]4[C@H]2C(=O)N(CCCCCCO)[C@@H]3C1=O` (stereo not given in full), the composite z-score was -0.598 in experiment [1]; 1.57 in experiment [5]; -0.0665 in [7]; -1.84 in experiment [8]; -0.61 in [9]; -0.244 in [10]. The z-score in experiment [2] was -0.992 (inactive); in [3], -0.053 (inactive); in experiment [4], -0.362 (inactive); in experiment [6], -0.44 (inactive).

On to `CC(C)Cc1ccc(CN2CC[C@@H](N)C2)cc1`, for which the composite z-score in experiment [1] was -1.05; in experiment [5], -1.26; in experiment [7], -0.119; in experiment [8], -0.707; in experiment [9], -0.462; in experiment [10], -0.336. The z-score was -1.18 (inactive) in experiment [2], -21.4 (active) in [3], -4.81 (inactive) in [4] and -4.43 (inactive) in [6].

With `COc1ccc([Si](C)(C)[C@H]2[C@H](CC(=O)N3CCC[C@H]3CO)O[C@@]3(C(=O)N(Cc4cccc(N5CCOC5=O)c4)c4ccccc43)[C@@H]2C)cc1`, the composite z-score in experiment [1] was 1.55; in [5] it was 1.02; in [7], -0.23; in experiment [8] it was 1.28; in [9] it was 1.11; in [10], -0.0271. For the same compound, the z-score was -1.53 (inactive) in experiment [2], 0.239 (inactive) in experiment [3], -1.71 (inactive) in [4] and 1.78 (inactive) in [6].

For `CC(=O)Nc1cc(Br)ccc1C(=O)NCc1ccccc1`, the composite z-score in [1] is 0.717; in experiment [5], 2.06; in experiment [7] it was -0.0778; in [8], -0.0557; in [9], 0.199; in experiment [10], -0.111. Also, the z-score in experiment [2] is -1.76 (inactive); in [3] it was -6.28 (inactive); in experiment [4], -1.98 (inactive); in [6], 0.0591 (inactive).
